Reference: PMC12670160, “A drug-repurposing screen of FDA- and EMA-approved drugs identifies two NF-κB inhibitors active against eumycetoma” (Journal of Antimicrobial Chemotherapy, 2025)
Structures can show the parent of a compound that is named as a salt. Where two headings read alike, the source gives them in different places. Among all 5,300 compounds or so, about 130 (2.5%) showed an effect of 50% or more. The list comes from a sample in which strong results are over-represented; it also holds similar structures and randomly drawn compounds. Numbered stars: 1 amine (or outer) side, 2 acyl side, 3 side chain; on linkers, the order of the positions; unused ones are H or OH. Bridge positions count the residues as written; N and C are the ends. Square brackets hold non-standard residues; d marks the D form. Side chains are listed from the residue outwards. Peptide text beside a SMILES is read from it. I, II: the chains in the order shown. * marks the point of attachment. Actinocin(9to1) = Cc1c2oc3c(C)ccc(C(=O)[*:1])c3nc-2c(C(=O)[*:2])c(N)c1=O; dTrp(2-Me) = Cc1[nH]c2ccccc2c1C[C@@H](N)C(=O)O; X1 = CCC(C)C(N)C1=NC(C(=O)*)CS1; NMeV = CN[C@H](C(=O)O)C(C)C; Orn = NCCC[CH](N)C(=O)O; Sar = CNCC(=O)O

Test system: M. mycetomatis strain mm55
Details: primary screen, metabolic activity vs growth control, 96 h, 2 µM, inhibitor

## C#C[C@]1(O)CC[C@H]2[C@@H]3CCC4=CC(=NO)CC[C@@H]4[C@H]3CC[C@@]21CC (mixture of isomers) [ONC0000953, norgestimate metabolite norelgestromin]
  % viability: 67.65%

## CC(C)NCC(O)c1ccc(O)c(O)c1 (stereo not shown) [ONC0000608, isoproterenol hydrochloride]
  % viability: 81.88%

## Cc1ncc(C[n+]2csc(CCO[P@](=O)(O)OP(=O)(O)O)c2C)c(N)n1 [ONC0002796, thiamine pyrophosphate chloride]
  % viability: 94.34%

## CCC(C)C(N)C1=NC(C(=O)NC(CC(C)C)C(=O)NC(CCC(=O)O)C(=O)NC(C(=O)NCCCCC2NC(=O)C(CC(N)=O)NC(=O)C(CC(=O)O)NC(=O)C(Cc3c[nH]cn3)NC(=O)C(Cc3ccccc3)NC(=O)C(C(C)CC)NC(=O)C(CCCN)NC2=O)C(C)CC)CS1 (stereo not drawn) [ONC0003188, bacitracin] (cyclo(DNK([Ile-Glu-Leu-X1])[Orn]IFH); configuration not given here)
  % viability: 113.7%

## OC(Cn1cncn1)(Cn1cncn1)c1ccc(F)cc1F [ONC0005572, fluconazole]
  % viability: 73.77%

## COc1cc(CC2NCCc3cc(O)c(O)cc32)cc(OC)c1OC (stereo not drawn) [ONC0002165, trimethoquinol]
  % viability: 66.75%

## Clc1ccc(C(Cn2ccnc2)OCc2c(Cl)cccc2Cl)c(Cl)c1 (stereo not shown) [Isoconazole nitrate (Travogen), Isoconazole nitrate]
  % viability: 2.362%

## Cc1cccn2c(=O)c(/C=C(\C#N)c3nc4ccccc4s3)c(Oc3ccc(F)cc3)nc12 [ONC0003502, ccg63808]
  % viability: 42.44%

## N[C@@H](CC(=O)O)C(=O)O [ONC0005584, lasparticacid]
  % viability: 67.27%

## c1cc(Nc2cc(C3CC3)[nH]n2)nc(Nc2ccc3[nH]cnc3c2)n1 [ONC0003009, apy29]
  % viability: 67.52%

## CC[C@@H](C(=O)O)C1CC[C@H](C)C([C@@H](C)[C@H](O)[C@H](C)C(=O)[C@H](CC)C2O[C@]3(C=C[C@@H](O)[C@]4(CC[C@@](C)(C5CC[C@](O)(CC)[C@H](C)O5)O4)O3)[C@H](C)C[C@@H]2C)O1 (stereo partly drawn) [ONC0004344, salinomycin procoxacin]
  % viability: 144.3%

## O=C(O)Cc1ccc(CCNS(=O)(=O)c2ccc(Cl)cc2)cc1 [ONC0002194, daltroban]
  % viability: 74.66%

## C[C@@H]1[C@H](O)[C@@H](C)/C=C/C=C/CC/C=C/C=C/C=C/C=C/[C@H](O[C@@H]2O[C@H](C)[C@@H](O)[C@H](N)[C@@H]2O)C[C@@H]2O[C@](O)(C[C@@H](O)[C@H](O)CC[C@@H](O)C[C@@H](O)C[C@@H](O)CC(=O)O[C@H]1C)C[C@H](O)[C@H]2C(=O)O [ONC0002036, nystatin]
  % viability: 93.36%

## C[C@@H](c1ncncc1F)[C@](O)(Cn1cncn1)c1ccc(F)cc1F [Voriconazole]
  % viability: 2.12%

## Cc1nc2ccc(CN(C)c3ccc(C(=O)N[C@@H](CCC(=O)O)C(=O)O)s3)cc2c(=O)[nH]1 [ONC0004884, raltitrexed tomudex]
  % viability: 134.6%

## CNC(=O)c1ccc2c(c1)S(=O)(=O)c1ccccc1C2=O [ONC0002375, bw616u]
  % viability: 76.21%

## C=C1c2cccc(O)c2C(=O)C2C(=O)[C@]3(O)C(=O)C(C(N)=O)C(=O)[C@@H](N(C)C)[C@@H]3[C@@H](O)[C@H]12 (stereo partly drawn) [ONC0000687, methacycline hydrochloride]
  % viability: 124.6%

## C=C(c1ccccc1OCc1cccc(Cl)c1)n1ccnc1 [Cloconazole HCl]
  % viability: 3.259%

## CCOC(=O)NNc1ccc(N(CC)CC(C)O)nn1 (stereo not drawn) [ONC0001944, cadralazine]
  % viability: 72.29%

## CC(C)C[C@@H](N)C(=O)N[C@H]1C(=O)N[C@@H](CC(N)=O)C(=O)N[C@H]2C(=O)N[C@H]3C(=O)N[C@H](C(=O)N[C@H](C(=O)O)c4cc(O)cc(O)c4-c4cc3ccc4O)[C@H](O)c3ccc(c(Cl)c3)Oc3cc2cc(c3O[C@@H]2O[C@H](CO)[C@@H](O)[C@H](O)[C@H]2O[C@H]2C[C@](C)(N)[C@H](O)[C@H](C)O2)Oc2ccc(cc2Cl)[C@H]1O [ONC0002123, norvancomycin hydrochloride]
  % viability: 86.02%

## CN1CCC2=C(C1)C(c1ccccc1)c1ccccc12 (stereo not shown) [ONC0001922, phenindamine]
  % viability: 47.96%

## CN1CCCC1c1cccnc1 (stereo not shown) [ONC0005499, nicotine bitartrate]
  % viability: 91%

## CCCCC(F)(F)C(=O)CC[C@H]1[C@H](O)CC(=O)[C@@H]1CCCCCCC(=O)O [ONC0004918, lubiprostone]
  % viability: 115.4%

## CO[C@H]1CC[C@H](N2C(=O)CNc3ncc(-c4ccc(C(C)(C)O)nc4)nc32)CC1 [ONC0001106, cc223]
  % viability: 54.41%

## CC(C)Oc1cccc(CC(=O)N2CCC[C@](CC[N+]34CCC(c5ccccc5)(CC3)CC4)(c3ccc(Cl)c(Cl)c3)C2)c1 [ONC0001589, sr140333]
  % viability: 65.88%

## Cc1c2oc3c(C)ccc(C(=O)N[C@@H]4C(=O)N[C@H](C(C)C)C(=O)N5CCC[C@H]5C(=O)N(C)CC(=O)N(C)[C@@H](C(C)C)C(=O)O[C@@H]4C)c3nc-2c(C(=O)N[C@@H]2C(=O)N[C@H](C(C)C)C(=O)N3CCC[C@H]3C(=O)N(C)CC(=O)N(C)[C@@H](C(C)C)C(=O)O[C@@H]2C)c(N)c1=O [ONC0002258, actinomycin d] (I: T[dV]P[Sar][NMeV] / II: T[dV]P[Sar][NMeV]; ester I:1-I:C, II:1-II:C; linker I:N-II:N via Actinocin(9to1))
Madurella mycetomatis metabolic activity at 2µM (%)
  % viability: 100.3%

## Cc1cc(C(=O)Nc2nc3cccc(Cl)c3n2[C@@H]2CCCCN(C(=O)/C=C/CN(C)C)C2)ccn1 [ONC0001107, nazartinib]
  % viability: 39.34%

## Cc1cc(C(=CNc2ccc(Cl)cc2)C(=O)Nc2ccc(Cl)cc2)on1 [ONC0000028, ccmi]
  % viability: 80.11%

## CC(C)=CCC[C@](C)(O[C@@H]1O[C@H](CO)[C@@H](O)[C@H](O)[C@H]1O)[C@H]1CC[C@]2(C)[C@@H]1[C@H](O)C[C@@H]1[C@@]3(C)CC[C@H](O)C(C)(C)[C@@H]3CC[C@]12C [ONC0002211, ginsenoside ck]
  % viability: 95.28%

## CN1CCN2c3c(cccc31)[C@@H]1CN(CCCC(=O)c3ccc(F)cc3)CC[C@@H]12 [ONC0001244, lumateperone tosylate]
  % viability: 56.09%

## Nc1nc2c(c(=O)[nH]1)NC(CNc1ccc(C(=O)N[C@@H](CCC(=O)O)C(=O)O)cc1)CN2 (stereo partly shown) [ONC0005519, tetrahydrofolicacid]
  % viability: 129.8%

## CS(=O)(=O)c1ccc(-c2cn3ccccc3n2)cc1 [ONC0002352, zolimidine]
  % viability: 42.05%

## O=C(O)CC(O)(CC(=O)O)C(=O)O.[Li].[Li].[Li] [ONC0004255, lithium citrate hydrate]
  % viability: 60.67%

## C=C[C@@]1(C)CC(=O)[C@]2(O)[C@@]3(C)[C@@H](O)CCC(C)(C)[C@@H]3[C@H](OC(=O)CCN(C)C)[C@H](OC(C)=O)[C@@]2(C)O1 [ONC0002915, colforsindaproate]
  % viability: 95.97%

## Cc1[nH]c2ccccc2c1C[C@@H](NC(=O)[C@@H](N)Cc1cnc[nH]1)C(=O)N[C@@H](C)C(=O)N[C@@H](Cc1c[nH]c2ccccc12)C(=O)N[C@H](Cc1ccccc1)C(=O)N[C@@H](CCCCN)C(N)=O [ONC0005614, examorelin] (H-H[dTrp(2-Me)]AW[dF]K-NH2)
  % viability: 66.44%

## CCCCN1[C@@H]2CC[C@H]1C[C@@H](OC(c1ccc(F)cc1)c1ccc(F)cc1)C2 [ONC0003046, jhw007]
  % viability: 64.39%

## C[C@@H]1CCCN1CCc1cc2cc(-c3ccc(C#N)cc3)ccc2o1 [ONC0003444, abt 239 tartrate]
  % viability: 49.56%

## C[C@@]1(c2nc3c(C(N)=O)cccc3[nH]2)CCCN1 [ONC0004676, abt888 veliparib]
  % viability: 121%

## CCCCCCCCCCCCOCCOCCOCCOCCOCCOCCOCCOCCOCCO [ONC0002139, polidocanol]
  % viability: 78.72%

## C1CCC(/N=C(\NC23CC4CC(CC(C4)C2)C3)N2CCOCC2)CC1 [ONC0002564, pnu37883]
  % viability: 92.95%

## CCOC(=O)c1ccccc1OC(=O)CCCCCCCC(=O)Oc1ccccc1C(=O)OCC [ONC0003554, tu2100]
  % viability: 98.87%

## Cc1ccc(-c2ncccn2)c(C(=O)N2C[C@H](COc3ccc(F)cn3)CC[C@H]2C)c1 [ONC0005570, filorexant]
  % viability: 73.84%

## COc1nc(C)nc(Cl)c1N=C1NCCN1 [ONC0003528, moxonidine]
  % viability: 108%

## CCOC(=O)c1ccc(N)cc1 [ONC0003279, benzocaine]
  % viability: 69.74%

## Clc1ccc(COC(Cn2ccnc2)c2ccc(Cl)cc2Cl)cc1 (stereo not shown) [ONC0000666, econazole nitrate]
  % viability: 102.4%

## C[S+]([O-])c1ccc(-c2nc(-c3ccncc3)c(-c3ccc(F)cc3)[nH]2)cc1 (stereo not shown) [ONC0000881, sb203580]
  % viability: 87.12%
